# Records with an inconclusive call do not appear. Entries that show only a call come without a potency. A number with no mark means an inactive call. Active and inactive are the calls of the source. Calls come from the whole dose curve; as a rule, active = well fitted curve in the direction sought with a large enough effect; inconclusive = small, poorly fitted or top-dose-only effect, or another doubt; inactive = no such curve, though single readings can be large; an effect the other way counts as inactive or inconclusive.
# Columns and labels:
# [1] = molecular target: Rap guanine nucleotide exchange factor 3 (Homo sapiens) (UniProt O95398); test: Confirmatory qHTS for antagonist of cAMP-regulated guanine nucleotide exchange factor 3 (EPAC1) (AID 1645880); note: nearly all actives have a fitted effect of over 55% in size; note: potency is the fitted concentration of half-maximal effect
# Procedure, shortened: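 Nucleotide exchange uses 100 nM EPAC1, 250 nM RAP1B-BODIPY-GDP and 50 uM GDP, with compounds in a concentration-titration series. After 5 min at room temperature, fluorescence (480 nm ex/540 nm em) is read every 5 min for 30 min. Data are normalized to control ATA and DMSO.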
# [2] = molecular target: Rap guanine nucleotide exchange factor 3 (Homo sapiens) (UniProt O95398); test: Confirmatory qHTS for agonist of cAMP-regulated guanine nucleotide exchange factor 3 (EPAC1) (AID 1645881); note: nearly all actives have a fitted effect of over 75% in size; note: potency is the fitted concentration of half-maximal effect;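 for activation: EPAC1 catalysed release of BODIPY-GDP from Rap1B seen as fluorescence loss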
# [3] = molecular target: Rap guanine nucleotide exchange factor 4 (Homo sapiens) (UniProt Q8WZA2); test: Confirmatory qHTS for agonist of cAMP-regulated guanine nucleotide exchange factor 4 (EPAC2) (AID 1645884);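 note: nucleotide exchange releases bodipy-GDP from Rap1 and this lowers its fluorescence; nearly all actives have a fitted effect of over 65% in size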; note: potency is the fitted concentration of half-maximal effect
# [4] = molecular target: Rap guanine nucleotide exchange factor 4 (Homo sapiens) (UniProt Q8WZA2); test: Confirmatory qHTS for antagonist of cAMP-regulated guanine nucleotide exchange factor 4 (EPAC2) (AID 1645885); note: nearly all actives have a fitted effect of over 25% in size; note: potency is the fitted concentration of half-maximal effect
# [5] = molecular target: Rap guanine nucleotide exchange factor 3 (Homo sapiens) (UniProt O95398); test: Counterscreen qHTS for antagonist of cAMP-regulated guanine nucleotide exchange factor 3 (EPAC1) (AID 1645888);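 note: fluorescence loss as bound BODIPY-GDP is released from Rap1B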
# Procedure, shortened: (§1)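 Rap1B-BODIPY-GDP 250 nM + GDP 50 uM; cpds 7-pt, final 9.74 nM–152 uM (activator mode) or from 7.32 nM upwards (inhibitor mode); RT; FI 480/540 nm at 5 and 30 min, then ± cAMP, reread.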
# [6] = molecular target: Rap guanine nucleotide exchange factor 3 (Homo sapiens) (UniProt O95398); test: Counterscreen qHTS for agonist of cAMP-regulated guanine nucleotide exchange factor 3 (EPAC1) (AID 1645889); note: nearly all actives have a fitted effect of over 40% in size; note: potency is the fitted concentration of half-maximal effect
# Procedure, shortened: as §1
# Rap guanine nucleotide exchange factor 3 (Homo sapiens), sequence (O95398 whole entry, looked up): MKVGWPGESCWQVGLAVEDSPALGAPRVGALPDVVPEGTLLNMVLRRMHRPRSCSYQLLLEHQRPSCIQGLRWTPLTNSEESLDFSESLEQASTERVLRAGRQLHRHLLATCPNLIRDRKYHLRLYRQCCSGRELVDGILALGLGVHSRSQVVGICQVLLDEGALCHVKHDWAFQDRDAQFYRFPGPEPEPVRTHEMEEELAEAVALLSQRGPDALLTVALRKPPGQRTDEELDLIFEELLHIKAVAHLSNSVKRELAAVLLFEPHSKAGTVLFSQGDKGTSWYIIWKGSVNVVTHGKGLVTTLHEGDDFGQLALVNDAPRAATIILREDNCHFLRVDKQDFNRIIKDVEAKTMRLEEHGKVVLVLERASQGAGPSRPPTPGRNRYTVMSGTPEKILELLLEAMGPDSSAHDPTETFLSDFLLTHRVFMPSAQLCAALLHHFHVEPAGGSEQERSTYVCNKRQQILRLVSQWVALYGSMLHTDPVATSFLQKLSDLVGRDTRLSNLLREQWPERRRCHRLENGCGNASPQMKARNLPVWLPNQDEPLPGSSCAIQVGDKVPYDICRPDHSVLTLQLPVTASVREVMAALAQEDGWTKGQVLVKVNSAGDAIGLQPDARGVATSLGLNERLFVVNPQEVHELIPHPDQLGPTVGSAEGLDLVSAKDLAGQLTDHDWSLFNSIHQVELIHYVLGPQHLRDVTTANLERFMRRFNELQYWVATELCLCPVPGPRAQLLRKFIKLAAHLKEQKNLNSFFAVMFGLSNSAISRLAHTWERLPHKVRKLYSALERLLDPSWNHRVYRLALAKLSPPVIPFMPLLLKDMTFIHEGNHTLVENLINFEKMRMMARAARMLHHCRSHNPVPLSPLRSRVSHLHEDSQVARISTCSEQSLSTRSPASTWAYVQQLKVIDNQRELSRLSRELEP
# Rap guanine nucleotide exchange factor 4 (Homo sapiens), sequence (Q8WZA2 whole entry, looked up): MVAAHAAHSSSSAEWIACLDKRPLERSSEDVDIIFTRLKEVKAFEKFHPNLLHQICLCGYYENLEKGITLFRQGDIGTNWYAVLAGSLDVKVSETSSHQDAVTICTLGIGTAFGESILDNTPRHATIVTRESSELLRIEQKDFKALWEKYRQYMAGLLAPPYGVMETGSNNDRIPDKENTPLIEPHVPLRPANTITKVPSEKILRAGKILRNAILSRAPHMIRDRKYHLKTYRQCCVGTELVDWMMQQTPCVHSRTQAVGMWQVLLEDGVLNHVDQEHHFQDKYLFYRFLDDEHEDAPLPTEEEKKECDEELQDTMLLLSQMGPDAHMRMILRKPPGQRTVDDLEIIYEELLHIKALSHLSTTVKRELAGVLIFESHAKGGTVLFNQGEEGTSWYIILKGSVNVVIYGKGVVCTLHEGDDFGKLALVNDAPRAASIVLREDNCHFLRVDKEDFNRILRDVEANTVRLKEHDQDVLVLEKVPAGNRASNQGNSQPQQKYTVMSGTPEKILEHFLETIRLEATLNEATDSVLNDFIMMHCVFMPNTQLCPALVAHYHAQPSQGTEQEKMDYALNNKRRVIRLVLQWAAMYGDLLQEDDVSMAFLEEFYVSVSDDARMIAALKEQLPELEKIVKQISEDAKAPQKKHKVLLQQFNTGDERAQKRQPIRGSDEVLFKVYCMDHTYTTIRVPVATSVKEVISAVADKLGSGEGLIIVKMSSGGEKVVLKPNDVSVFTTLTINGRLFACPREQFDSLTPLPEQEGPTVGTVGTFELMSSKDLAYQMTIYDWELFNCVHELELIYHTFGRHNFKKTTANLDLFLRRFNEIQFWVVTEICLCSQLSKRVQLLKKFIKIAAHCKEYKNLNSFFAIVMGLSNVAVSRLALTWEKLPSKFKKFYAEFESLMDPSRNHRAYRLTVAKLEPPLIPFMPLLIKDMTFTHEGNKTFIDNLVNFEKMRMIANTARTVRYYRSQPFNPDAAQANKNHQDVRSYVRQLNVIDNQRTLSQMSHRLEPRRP
Compound,Potency [1],Potency [2],Potency [3],Potency [4],Potency [5],Potency [6],activation [3],"activity change, negative = inhibition [5]",activation [6]
COc1ccc(OC)c([C@@H]2OCCC=C[C@H]2C)c1,inactive,inactive,inactive,0.0675 µM (active),inactive,inactive,,,
NS(=O)(=O)c1ccc(-c2cccc(/C=C3\SC(=O)NC3=O)c2)cc1,33.8 µM (active),inactive,inactive,inactive,inactive,inactive,,,
C=CCn1c(CSCc2ccc(Cl)cc2Cl)nnc1SCC(=O)Nc1ccc(C(=O)O)cc1,inactive,inactive,,inactive,,,"0.968% [at 17.1 µM, percent relative to cAMP agonist control]",-5.41% [at 30.8 µM],4.51% [at 30.8 µM]
Cc1cc(=O)n2c(sc3ccccc32)c1C#N,inactive,inactive,,inactive,,,"-1.37% [at 17.1 µM, percent relative to cAMP agonist control]",11.2% [at 30.8 µM],22.2% [at 30.8 µM]
CCOC(=O)C1=NNC2(CC(=O)N(c3cc(C)cc(C)c3)C2=O)C1 (stereo not drawn),inactive,inactive,inactive,inactive,inactive,inactive,,,
COc1cccc(/C(=N/O)C2CC2c2ccc(Cl)cc2)c1 (stereo not drawn),inactive,inactive,,inactive,,,"1.73% [at 17.1 µM, percent relative to cAMP agonist control]",-11.7% [at 30.8 µM],9.41% [at 30.8 µM]
CCc1ccc(/C=C2\SC(=S)N(CCC(=O)Nc3cc(C)on3)C2=O)cc1,inactive,inactive,inactive,inactive,inactive,inactive,,,
CCc1cc(C(=O)c2ccc(OC)cc2)c(NC(=O)CC(C)(C)CC(=O)O)s1,inactive,inactive,inactive,inactive,inactive,inactive,,,
C[C@@H](NC(=O)C1(c2ccccc2)CCN(C(=O)OC(C)(C)C)CC1)C(=O)N[C@@H](C(=O)O)c1ccccc1,42.6 µM (active),inactive,inactive,42.6 µM (active),inactive,inactive,,,
CN(C)CCCN(C(=O)COc1ccc(Cl)cc1)c1nc2cc3c(cc2s1)OCCO3,inactive,inactive,inactive,inactive,inactive,inactive,,,
CCOc1cc(/C=C2\C(=N)N3N=C(S(=O)(=O)CC)SC3=NC2=O)ccc1OC(=O)c1ccco1,30.1 µM (active),inactive,inactive,inactive,inactive,inactive,,,
COC(=O)c1ccc(NC(=O)CCOc2ccccc2)cc1,inactive,inactive,inactive,inactive,inactive,inactive,,,
COc1cc(/C=C2\SC(=S)N(NS(=O)(=O)c3ccccc3)C2=O)ccc1O,inactive,inactive,inactive,inactive,inactive,inactive,,,
COc1cc2cncc(Cc3ccc(Cl)cc3)c2cc1OC,inactive,inactive,inactive,inactive,inactive,inactive,,,
CCOc1cccc(CC(=O)NCc2ccc3c(c2)CCN3C(C)=O)c1OCC,inactive,inactive,inactive,inactive,inactive,inactive,,,
S=C(NCCCN1CCOCC1)Nc1cccc(-c2nnc3n2CCCCC3)c1,inactive,inactive,inactive,inactive,inactive,inactive,,,
CCN(CC)c1nc(C#N)cc(-c2ccc(OC)cc2)n1,inactive,inactive,inactive,inactive,inactive,inactive,,,
O=C(Nc1cc(-c2ccccc2)sc1C(=O)O)c1cccc(F)c1,47.8 µM (active),inactive,inactive,inactive,inactive,inactive,,,
Cc1[nH]n(-c2ccccc2)c(=O)c1C(c1cc(Cl)ccc1O)c1c(C)[nH]n(-c2ccccc2)c1=O,75.7 µM (active),inactive,inactive,inactive,inactive,2.51 µM (active),,,
CCCC(=O)N1c2nc(C(C)C)nn2C2(CCCCC2)[C@@H]2CCCC[C@@H]21,inactive,inactive,inactive,inactive,inactive,inactive,,,
Cc1ccc(-c2csc(N=C(N)N)n2)cc1,inactive,inactive,,inactive,,,"2.77% [at 17.1 µM, percent relative to cAMP agonist control]",-10% [at 30.8 µM],9.63% [at 30.8 µM]
Cc1cn([C@H]2C[C@H](O)[C@@H](CCC(=O)NCc3ccc4c(c3)OCO4)O2)c(=O)[nH]c1=O,inactive,inactive,inactive,inactive,inactive,inactive,,,
COc1ccccc1/C=C/C=C1\Oc2c(ccc(O)c2CN2CCN(CCO)CC2)C1=O,inactive,100 µM (active),100 µM (active),84.9 µM (active),inactive,39.8 µM (active),,,

# — PubChem BioAssay (NCATS)
